# Env fusion inh – HIV envelope-mediated fusion inhibition; HeLa-JRFL Env/CEM21 cell fusion, luciferase; 360,000 tested, 1.1% active; inhibition, % at 12.3 µM;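 active means mean replicate inhibition score of at least 50 and every replicate individually at or above 50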;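 further: 0% = plate neutral controls and 100% = maraviroc near 300 nM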
# PglD DTNB – blocks C. jejuni PglD acetyltransferase activity. inhibition, % at 12.5 µM. purified PglD enzyme, DTNB colorimetric CoA detection. AID 602405. 360,000 tested, 0.098% active; in the data active means inhibition above about 16%, passing the limit was not always enough
# CFTR F508del cor – CFTR F508del correction in bronchial cells; CFBE cells, YFP halide quenching; stimulated with forskolin plus potentiator P3; % fluorescence drop versus neutral controls; activity (quench increase), % at 7.58 µM; 350,000 tested, 0.36% active;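 active means mean added fluorescence quench of at least 8% versus neutral control, with both replicates also reaching 8%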;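 further: cells transiently co-express mutant CFTR-F508del with the halide-sensitive YFP; corrector assay measuring rescue of mutant channel to the surface after 24 h compound exposure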
# ALR inh – human ALR oxidase inhibition via reduced H2O2; inhibition, % (test concentration not listed); P55789; purified ALR, DTT oxidation, H2O2 HRP-luminol luminescence; 290,000 tested, 3.8% active;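 active means mean replicate inhibition above about 79%, with every replicate also reaching it, limit read from the data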
# Target sequence (P55789 whole entry, looked up): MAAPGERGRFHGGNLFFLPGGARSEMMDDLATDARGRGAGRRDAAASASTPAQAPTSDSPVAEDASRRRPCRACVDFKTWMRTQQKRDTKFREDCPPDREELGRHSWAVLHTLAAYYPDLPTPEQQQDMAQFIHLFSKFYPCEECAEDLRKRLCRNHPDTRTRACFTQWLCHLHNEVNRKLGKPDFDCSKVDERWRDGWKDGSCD
# Casp6 inh – caspase-6 (human) enzyme inhibition; purified caspase-6, Z-VEID-R110 cleavage fluorescence; inhibition, % at 12.5 µM; 350,000 tested, 0.53% active; AID 686996;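 active means mean inhibition across replicates at least about 35%, with every replicate also reaching that limit, limit read from the data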;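 further: 0% = median of neutral control wells and 100% = no fluorescence left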
# Target sequence (P55212 24-179 limits assumed): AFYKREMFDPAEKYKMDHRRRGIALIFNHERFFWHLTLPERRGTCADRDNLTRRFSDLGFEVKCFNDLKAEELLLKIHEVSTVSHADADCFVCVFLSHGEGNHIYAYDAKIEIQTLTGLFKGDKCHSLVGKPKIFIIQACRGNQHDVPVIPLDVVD
# Target sequence (P55212 194-293 limits assumed): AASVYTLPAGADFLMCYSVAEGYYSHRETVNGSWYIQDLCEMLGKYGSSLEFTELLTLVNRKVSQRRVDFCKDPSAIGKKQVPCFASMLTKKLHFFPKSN
# NSD2 HMT inh – inhibitors of human histone methyltransferase NSD2. O96028. NSD2 peptide methylation, AlphaScreen, 120 min. inhibition, % at 12.5 µM. 310,000 tested, 0.54% active. AID 743445; in the data active means inhibition above about 50%
# * = called active by the depositor; · = no result given; [ ] = remark or other dose. Sampled rows, rich in hits. Any-hit rate of the full collection: about 4.1%.
SMILES,Env fusion inh,PglD DTNB,CFTR F508del cor,ALR inh,Casp6 inh,NSD2 HMT inh
C=CCc1cc(/C=N/n2cnnc2)cc(OCC)c1O,46.2,-2.7,·,48.5,·,-1.3
COC(=O)/C=C/S(=O)(=O)c1ccc(NC(C)=O)cc1,-45.9,1.0,·,98.3*,·,9.3
NNC(=O)c1ccc(O)cc1O,2.7,·,5.0,98.9*,-1.1,3.0
CCN(CC)S(=O)(=O)c1cccc(C(=O)N/N=C/c2cc(OC)c(O)c(OC)c2)c1,-2.6,·,·,99.3*,·,1.3
CN1C(=O)c2cc(NC(=O)Cc3cccs3)ccc2OC[C@@H]2O[C@H](CC(=O)N[C@@H]3CCN(Cc4ccccc4)C3)CC[C@H]21,-8.8[16.7 µM],2.0,·,·,-9.1,·
O=C(NCCCn1ccnc1)C(=O)NCC(c1cccnc1)N1CCN(c2ccccc2)CC1 (stereo unspecified),-26.5,-2.2,-0.4,98.9*,-100.8,·
OC(COCc1ccccc1)CN1CCCC1 (stereo unspecified),·,-4.5,·,-0.8,·,6.7
COc1ccc(C(c2c(C)n(C)n(-c3ccccc3)c2=O)c2c(C)n(C)n(-c3ccccc3)c2=O)cc1OC,3.4,-3.0,-1.4,-1.3,2.1,-0.7
COCCNC(=O)C[C@@H]1C=C[C@H](NS(=O)(=O)c2ccc(C)cc2)[C@H](CO)O1,-10.5[16.7 µM],5.6,-4.8,·,3.0,·
CNC(=S)N1CCN(c2cccc(OC)c2)CC1,-68.4,-1.3,·,99.0*,·,3.8
CCOC(=O)c1c(C)[nH]c(C)c1S(=O)(=O)N(C)CC(=O)N1CCN(c2ccc(OC)cc2)CC1,-2.5,-11.9,-0.8,24.6,0.6,4.7
Cc1ccc(S(=O)(=O)N2CCCCC2CCNC(=O)C(=O)NCc2ccccc2)cc1 (stereo unspecified),·,6.1,9.8*,·,1.3,-1.3
O=C(CN1CCN(c2ccccc2O)CC1)Nc1cccnc1Cl,-4.4,2.0,5.6,98.7*,1.7,-4.9
CCS(=O)(=O)N1Cc2ccccc2CC1C(=O)NCC12CC3CC(CC(C3)C1)C2 (stereo unspecified),85.5*,5.8,·,-11.2,·,-0.2
CCn1cc(SCC(N)=O)c2ccccc21,-91.5,0.8,-6.2,95.6*,-0.1,·
COc1ccc(O)c(/C=N/NC(=O)c2ccc(N3CCCC3=O)cc2)c1,-7.5,-3.7,8.0*,6.6,-3.2,-0.7
CO[C@H](CN(C)S(=O)(=O)c1ccc(Cl)cc1)[C@H](C)CN([C@@H](C)CO)S(=O)(=O)c1cccc(Cl)c1,60.7*[16.7 µM],-0.2,5.0,·,1.4,·
COc1ccc(NC(=O)N(C)C[C@H]2Oc3c(NS(=O)(=O)c4ccc(F)cc4)cccc3C(=O)N([C@H](C)CO)C[C@H]2C)cc1,1.0[16.7 µM],1.5,0.1,·,·,·
CC(C)Cn1c(SC(C)C(=O)Nc2ccc(N3CCOCC3)cc2)nc2ccccc21 (stereo unspecified),14.5,·,-2.0,-3.6,2.0,7.5
O=C(NCC[C@H]1CC[C@H](NS(=O)(=O)c2ccccc2)[C@@H](CO)O1)c1ccc2c(c1)OCO2,-8.2[16.7 µM],-0.5,2.3,·,0.0,·
CS(=O)(=O)N1CC2(C1)[C@@H](c1ccccc1)[C@H](CO)N2C(=O)C1CCC1,·,·,2.9,·,-1.5,·
O=C(Nc1cccc(Oc2ccc(C(=O)O)c(C(=O)O)c2)c1)c1ccc(-c2ccccc2)cc1,12.0,7.5,-2.6,·,42.0*,31.5
O=C(CC1CC1)N1CC(=O)N2[C@H](C1)[C@@H](c1ccc(-c3ccccc3)cc1)[C@@H]2CO,·,·,-3.0,·,-0.4,·
O=C(N/N=C/c1ccc(O)cc1)/C(=C/c1ccccc1)CCO,-0.5,-0.6,·,99.5*,·,0.2
CCS(=O)(=O)N1Cc2ccccc2CC1C(=O)NC(C)C12CC3CC(CC(C3)C1)C2 (stereo unspecified),101.6*,3.1,·,0.3,·,0.4
SMILES,Env fusion inh,PglD DTNB,CFTR F508del cor,ALR inh,Casp6 inh,NSD2 HMT inh
Nn1c(SCC(=O)Nc2ccc(Oc3ccccc3)cc2)nnc1C1CC1,7.5,·,·,28.2,·,-0.7
CC(=O)c1ccccc1NC(=O)COC(=O)/C=C/c1ccc(C)o1,-4.3,4.0,0.1,95.7*,-7.0,·
COC(=O)N/N=C/c1cc(C)n(-c2ccc(Br)cc2)c1C,-0.1,9.3,2.2,5.9,9.0,1.8
Nc1cc(=O)nc(SCC(=O)Nc2ccccc2)n1-c1ccccc1,10.5,·,-3.5,1.7,-2.7,-2.8
CCc1ccc(NC(=S)NC2CCN(Cc3ccccc3)CC2)cc1,5.9,·,·,96.3*,·,8.2
COc1ccc(-c2cc(=O)oc3c(O)c(O)ccc23)cc1,22.4,1.6,0.2,98.5*,25.8,33.3
CN(c1ccc(OCCOc2ccccc2Cl)cc1)S(=O)(=O)c1ccccc1,0.2,2.3,8.1*,-0.7,-1.3,3.2
Nc1c(Cl)ncnc1N/N=C/c1cccc(O)c1,-0.5,·,-0.3,97.2*,5.8,-4.1
Cc1ccc(C)c(NC(=O)CSc2nc(C)cc(=O)[nH]2)c1,·,·,·,·,·,-0.7
COc1cc2sc3cc(NCc4ccc5c(c4)OCO5)ccc3c(=O)c2cc1OC,-33.8,-2.5,5.3,0.4,-1.7,·
O=C(O)c1cc(N/N=C/c2ccc(-c3ccccc3)cc2)ccc1Cl,-176.8,-0.9,-1.6,99.3*,15.1,12.4
COC(=O)[C@]1(C)N[C@H](CN(C)C(=O)Nc2ccc(C)cc2)[C@@H]2C(=O)N(Cc3ccccc3)C(=O)[C@@H]21,63.7*,0.8,6.3,·,2.1,·
O=C1CCC(=O)N1CCC(c1ccc(F)cc1)c1ccco1 (stereo unspecified),·,-0.1,0.7,·,5.2,5.8
CCc1nc(SCC(=O)c2ccc3c(c2)OCCO3)c2ccccc2n1,-350.5,10.1,·,·,·,-0.5
CC=Cc1ccc2n(c1=O)C[C@H]1[C@H](CO)[C@@H](C(=O)NCC3CC3)[C@@H]2N1Cc1ccncc1 (mixture of isomers),·,-1.4,·,·,2.1,·
CCSc1nc(-c2ccccc2)nc(C(Cl)Cl)n1,80.6*,-3.2,-9.3,2.2,-4.3,·
CCOc1cc(/C=N/n2cnnc2)ccc1O,·,-0.5,3.1,99.2*,1.1,5.4
C[C@@H]1CN([C@@H](C)CO)S(=O)(=O)c2ccc(C#C[C@@H](C)O)cc2O[C@@H]1CN(C)CC1CCOCC1,-10.2[16.7 µM],-2.1,-1.5,·,·,·
CCC(=O)Nc1ccc2c(c1)OC[C@H](C)N(C(=O)c1cnccn1)C[C@@H](C)[C@H](OC)CN(C)C2=O,5.8[16.7 µM],2.4,0.2,·,2.0,·
Cc1ccc(NC2CCCN(C(=O)CN3C(=O)c4ccccc4C3=O)C2)cc1C (stereo unspecified),12.8,4.0,-0.7,92.6*,3.5,4.4
COc1ccc(/C=N/NC(=O)c2cccc(OC(F)(F)C(F)F)c2)cc1O,10.6,·,·,96.2*,-10.7,1.5
Cc1noc(C)c1NC(=O)Nc1ccc2c(c1)C(=O)N([C@H](C)CO)C[C@@H](C)[C@H](CN(C)Cc1ccc(Cl)c(Cl)c1)O2,-6.6[16.7 µM],0.0,-2.0,·,0.2,·
Cc1cccc(-n2c(-c3ccncc3)n[nH]c2=S)c1C,6.4,·,3.0,·,-3.8,-2.8
CN1CCN(c2ccc(Nc3ccnc4cc(Cl)ccc34)cc2)CC1,1.7,7.1,-3.0,92.3*,-9.8,10.1
CCCNC(=O)N(C)C[C@H]1Oc2cc(C#CC(C)C)ccc2S(=O)(=O)N([C@@H](C)CO)C[C@@H]1C,-41.8[16.7 µM],-0.8,-4.7,·,·,·
